In the library only some 11% were active in any assay of this set; here they are far more common.
PLK1 PBD inh – qHTS for Inhibitors of PLK1-PDB (polo-like kinase 1 - polo-box domain): Primary Screen | Plk1 PBD binding of FITC phosphopeptide, fluorescence polarization | Potency, µM, without a hit: max response, negative = inhibition, usual class: inhibitors | actives 2.8% (n = 360,000) | AID 720504, 2013; also: series mostly up to about 57 µM; % is scaled to controls: 0 for no effect and ±100 for the full control effect; nearly all actives have a fitted effect of over 65% in size
G9a inh – qHTS Assay for Inhibitors of Histone Lysine Methyltransferase G9a. G9a H3K9 monomethylation, AlphaScreen, 2 h. Potency, µM (top dose mostly 102 µM), for the others: top-dose activity, negative = inhibition, actives largely listed as inhibitors. actives 8.8% (n = 350,000). AID 504332, 2011; also: % is scaled to controls: 0 for no effect and ±100 for the full control effect; nearly all actives have a fitted effect of over 75% in size
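Using a bead-based AlphaScreen, monomethylated H3K9 product from 2 h room-temperature reactions (G9a 20 nM, peptide 500 nM, SAM 20 uM) was detected with 0.5 ug/mL rabbit anti-H3K9me1 antibody.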
BAZ2B block – qHTS Assay for Inhibitors of BAZ2B; Bromodomain adjacent to zinc finger domain protein 2B (Homo sapiens), Q9UIF8; AlphaScreen BAZ2B-H3K14Ac peptide displacement; Potency, µM (doses to about 114 µM), for inactives: at the top dose activity change, negative = inhibition, hits mostly inhibitors; actives 4.4% (n = 360,000); AID 504333, 2011; also: % is scaled to controls: 0 for no effect and ±100 for the full control effect; nearly all actives have a fitted effect of over 60% in size
Target sequence (Q9UIF8 whole entry, looked up, the tested form may be a part): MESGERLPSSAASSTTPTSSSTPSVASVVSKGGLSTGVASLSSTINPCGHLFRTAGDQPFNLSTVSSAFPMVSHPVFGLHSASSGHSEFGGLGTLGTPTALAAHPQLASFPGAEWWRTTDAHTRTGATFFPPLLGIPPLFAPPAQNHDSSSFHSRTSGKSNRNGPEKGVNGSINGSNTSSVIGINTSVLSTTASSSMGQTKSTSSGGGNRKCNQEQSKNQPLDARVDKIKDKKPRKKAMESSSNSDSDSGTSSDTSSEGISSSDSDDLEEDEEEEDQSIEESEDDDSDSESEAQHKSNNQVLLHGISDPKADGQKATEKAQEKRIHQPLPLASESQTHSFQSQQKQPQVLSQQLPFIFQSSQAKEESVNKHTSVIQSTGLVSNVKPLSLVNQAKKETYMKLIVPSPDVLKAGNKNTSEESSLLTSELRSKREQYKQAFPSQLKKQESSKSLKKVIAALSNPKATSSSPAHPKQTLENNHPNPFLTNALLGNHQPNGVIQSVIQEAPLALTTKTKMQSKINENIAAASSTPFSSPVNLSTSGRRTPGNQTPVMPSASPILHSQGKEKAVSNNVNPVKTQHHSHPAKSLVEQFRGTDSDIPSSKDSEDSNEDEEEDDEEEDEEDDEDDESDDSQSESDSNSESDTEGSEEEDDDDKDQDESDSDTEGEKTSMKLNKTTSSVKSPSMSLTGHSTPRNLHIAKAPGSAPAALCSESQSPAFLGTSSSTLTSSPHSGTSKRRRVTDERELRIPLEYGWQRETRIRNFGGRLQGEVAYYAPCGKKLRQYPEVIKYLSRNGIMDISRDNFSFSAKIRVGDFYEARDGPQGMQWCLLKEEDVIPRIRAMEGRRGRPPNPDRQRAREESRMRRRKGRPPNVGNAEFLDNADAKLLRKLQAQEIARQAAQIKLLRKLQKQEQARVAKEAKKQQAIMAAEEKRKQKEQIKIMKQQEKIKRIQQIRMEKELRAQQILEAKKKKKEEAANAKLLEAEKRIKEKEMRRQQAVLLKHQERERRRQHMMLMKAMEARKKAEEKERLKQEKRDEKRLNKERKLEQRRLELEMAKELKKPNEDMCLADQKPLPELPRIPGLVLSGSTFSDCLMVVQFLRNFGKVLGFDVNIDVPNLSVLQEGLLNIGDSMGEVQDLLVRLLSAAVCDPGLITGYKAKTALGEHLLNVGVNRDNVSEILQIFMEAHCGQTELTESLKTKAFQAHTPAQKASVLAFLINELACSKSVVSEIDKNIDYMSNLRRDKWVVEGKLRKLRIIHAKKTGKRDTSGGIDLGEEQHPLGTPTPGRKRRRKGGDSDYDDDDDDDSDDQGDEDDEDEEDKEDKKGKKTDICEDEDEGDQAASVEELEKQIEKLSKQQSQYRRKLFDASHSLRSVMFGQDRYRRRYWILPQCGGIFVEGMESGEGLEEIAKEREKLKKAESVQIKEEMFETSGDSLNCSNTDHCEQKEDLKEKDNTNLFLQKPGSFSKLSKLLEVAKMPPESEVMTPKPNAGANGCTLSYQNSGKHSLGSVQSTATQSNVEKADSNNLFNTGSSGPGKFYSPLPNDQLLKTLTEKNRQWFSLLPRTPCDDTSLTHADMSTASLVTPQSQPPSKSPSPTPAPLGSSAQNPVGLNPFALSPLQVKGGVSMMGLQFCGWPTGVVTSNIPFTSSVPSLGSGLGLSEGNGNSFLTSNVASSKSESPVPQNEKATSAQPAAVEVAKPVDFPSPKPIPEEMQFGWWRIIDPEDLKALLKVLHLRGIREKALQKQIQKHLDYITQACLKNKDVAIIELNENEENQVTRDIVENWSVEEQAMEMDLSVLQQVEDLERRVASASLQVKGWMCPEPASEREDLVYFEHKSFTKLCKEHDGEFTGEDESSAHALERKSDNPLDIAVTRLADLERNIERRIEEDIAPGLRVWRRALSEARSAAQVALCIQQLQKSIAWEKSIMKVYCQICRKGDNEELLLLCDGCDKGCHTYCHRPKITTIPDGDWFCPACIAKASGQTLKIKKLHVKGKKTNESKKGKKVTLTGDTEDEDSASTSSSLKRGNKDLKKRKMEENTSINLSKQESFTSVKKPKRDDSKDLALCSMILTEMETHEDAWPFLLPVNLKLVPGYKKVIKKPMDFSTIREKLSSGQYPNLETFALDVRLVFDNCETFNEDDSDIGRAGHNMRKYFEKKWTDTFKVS
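Protein-peptide AlphaScreen: BAZ2B 50 nM, b-H3K14Ac 50 nM, 1x PBS pH 7.4 + 0.01% Tween-20. Preincubation 30 min RT; cpd 30 min RT (top 110 uM); beads 20 min RT, light-protected.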
HP1b chromo inh – HTS for Inhibitors of HP1-beta Chromodomain Interactions with Methylated Histone Tails | Chromobox protein homolog 1 (Homo sapiens), P83916 | AlphaScreen HP1-beta / biotin-H3K9me3 peptide binding | Potency, µM (doses to about 114 µM), without a hit: at the top dose activity change, negative = inhibition, hits mostly inhibitors | actives 0.56% (n = 390,000) | AID 540317, 2011; also: nearly all actives have a fitted effect of over 70% in size
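AlphaScreen: HP1-beta (50 nM) preformed 30 min with biotin-H3(1-18)K9me3 peptide (50 nM) in PBS pH 7.4, 0.01% Tween-20. Compound added for 30 min at RT, then streptavidin donor/nickel chelate acceptor beads (10 ug/mL) for 30 min.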
VDR inhibitor – Inhibitors of the vitamin D receptor (VDR): qHTS; AID 504847, 2011; Potency, µM, for the others: max response, negative = inhibition, hits mostly inhibitors; VDR-SRC2-3 peptide fluorescence polarization, 2 h; Vitamin D3 receptor (Homo sapiens), P11473; actives 0.93% (n = 400,000); also: % is scaled to controls: 0 for no effect and ±100 for the full control effect
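The screen uses fluorescence polarization to detect compounds that interfere with recruitment of the SRC2-3 coactivator peptide to VDR; plates are read after 2 h at room temperature.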
JMJD2A Tudor inh – qHTS Assay for Inhibitors of JMJD2A-Tudor Domain; Lysine-specific demethylase 4A (Homo sapiens), O75164; AlphaScreen JMJD2A-Tudor / H3K4me3 peptide binding; Potency, µM (series often up to 114 µM), for inactives: at the highest dose activity change, negative = inhibition, hits mostly inhibitors; actives 4.4% (n = 390,000); also: % is scaled to controls: 0 for no effect and ±100 for the full control effect; nearly all actives have a fitted effect of over 50% in size
The depositor's hits bear a star; ? = inconclusive; / = not tested or not shown; [ ] = remark or other dose. Calls follow the shape of the dose curve; as a rule, active = well fitted curve in the direction sought with a large enough effect; inconclusive = small, poorly fitted or top-dose-only effect, or another doubt; inactive = no such curve, though single readings can be large; an effect the other way counts as inactive or inconclusive. Potency is read from the fitted curve at half-maximal effect.

SMILES	PLK1 PBD inh	G9a inh	BAZ2B block	HP1b chromo inh	VDR inhibitor	JMJD2A Tudor inh
O=c1cc(-c2ccccc2Cl)oc2c([N+](=O)[O-])ccc(O)c12	/	-24.2%	/	/	-20.2%	/
CC(C)OC(=O)c1c(NC(=O)c2cc3nc(-c4ccccc4)cc(C(F)(F)F)n3n2)sc2c1CCCC2	/	12.6µM*	-2.3%	-5.8%	2.3%	-19.7%
COC(=O)c1ccc(CN2C(=O)c3ccccc3S2(=O)=O)cc1	1.9%	17.1%	9.9%	53.6%	17.5%	-7.0%
Cc1cccc(CNc2ncnc3ccc(-c4cccc(NS(C)(=O)=O)c4)cc23)c1	/	/	/	/	-7.4%	/
CCc1cc2ccc(OC)cc2nc1SCC(=O)NNC(=O)c1ccco1	-28.3%	50.1µM*	-20.8%	31.1%	-14.6%	-15.4%
COC(=O)c1c(NC(=O)c2cccc([N+](=O)[O-])c2)sc(C(N)=O)c1C	?	/	-14.2%	-16.3%	-12.6%	-18.8%
COc1ccc2c(C)cc(N3CCN(Cc4ccccc4)CC3)nc2c1	-7.0%	14.3%[2.33 µM]	3.4%	20.6%	-3.8%	-5.0%
CC(C)Cc1ccc(C(C)/C=C2/CCC(CN3CCCCC3)C2=O)cc1 (configuration not stated)	13.4µM*	/	/	29.6%	?	?
COc1cccc(-c2n[nH]c(=S)n2Cc2ccco2)c1	?	3.16µM*	-35.9%	-22.8%	?	20µM*
CCOc1ccccc1NC(=O)c1c(NC(=O)c2ccccc2C)sc2c1CCC(C)C2 (configuration not stated)	/	14.1µM*	4.1%	15.0%	?	-12.1%
CC(C)CC(=O)N1CCN(c2ccc([N+](=O)[O-])cc2Cl)CC1	26.7µM*	-2.1%[59 µM]	-4.2%	-7.6%	-23.9%	-31.6%
CC(C)(C)NC(=O)C(Cc1ccccc1)N1C(=O)c2ccccc2C1=O (configuration not stated)	3.8%	-5.5%	11.2%	22.0%	17.7%	-16.9%
COc1ccc(Cc2nnc(N/N=C(\C)c3ccccc3)[nH]c2=O)cc1OC	-0.6%	/	35.5µM*	31.3%	34.7%	-35.1%
CC(C)(O[C@@H]1O[C@H](CO)[C@@H](O)[C@H](O)[C@H]1O)[C@H]1Cc2cc3ccc(=O)oc3cc2O1	1.4%	?	-31.5%	26.7%	7.0%	7.2%
CCOC(=O)C1=C(CN2CCN(C)CC2)NC(=O)NC1c1ccc(F)cc1 (configuration not stated)	/	4.1%[59 µM]	6.5%	22.3%	16.8%	9.9%
Cc1ccccc1C(=O)Nc1ccnn1C1CCN(C(=O)C2CCOC2)CC1 (configuration not stated)	1.2%	29.7%	1.8%	25.0%	-18.3%	-3.4%
CO/N=C(/C(=O)N[C@@H]1C(=O)N2C(C(=O)O)=CCS[C@H]12)c1cnc(N)s1	/	/	6.5%	/	/	/
CCC(C)n1c(=N)c(S(=O)(=O)c2ccccc2)cc2c(=O)n3ccccc3nc21 (configuration not stated)	/	-2.2%[59 µM]	-0.9%	24.6%	5.0%	-8.7%
CCN(CC)CCN(C(=O)c1cc2ccccc2cc1OC)c1nc2ccc(F)cc2s1	-6.1%	39.8µM*	?	18.8%	-20.0%	31.6µM*
O=C(CCCCCN1C(=O)c2cccc3cccc(c23)C1=O)NO	/	16.4%[59 µM]	/	/	8.2%	/
CCSc1nnc(NC(=O)c2nc3nc(C)cc(C)n3n2)s1	2.5%	-30.0%	-38.8%	9.6%	-5.4%	15.8µM*
COc1cc(OC)c(N(C)C(=O)c2sc3nc4n(c(=O)c3c2C)CCCC4)cc1Cl	/	?	-5.2%	129.1%	10.2%	20.7%
Cc1ccc(C2(C)NC(=O)N(CC(=O)Nc3ccccc3N3CCCC3)C2=O)cc1 (configuration not stated)	-5.0%	39.8µM*	50.1µM*	-21.3%	1.7%	?
O=C(COc1ccc2c(c1)OCO2)Nc1nnc(Cc2ccccc2)s1	23.8µM*	17.8µM*	-8.8%	?	?	-15.5%
O=S(=O)(c1ccccc1)c1nc(-c2ccccc2Cl)oc1N1CCCCCC1	/	?	-35.1%	-0.8%	-7.1%	-29.2%
SMILES	PLK1 PBD inh	G9a inh	BAZ2B block	HP1b chromo inh	VDR inhibitor	JMJD2A Tudor inh
CC1(C)SC2C(NC(=O)C(NC(=O)N3CCNC3=O)c3ccccc3)C(=O)N2C1C(=O)O (configuration not stated)	/	-4.2%[2.33 µM]	/	/	4.4%	/
Cc1ccc(CN2C(=O)C(CC(C)C)Nc3ncnc(N4CCN(c5ccccn5)CC4)c32)cc1 (configuration not stated)	-17.9%	?	?	19.1%	-12.4%	79.4µM*
CC1(C)Cc2ccccc2C(NNC(=O)c2ccccn2)=N1	-4.8%	12.2%[59 µM]	31.6µM*	26.5%	-6.9%	44.7µM*
O=C(O)C1CCNCC1	/	-14.9%[59 µM]	/	/	4.4%	/
CCN(CC)S(=O)(=O)c1cc(NC(=O)COC(=O)c2ccc(NC(=O)CC#N)cc2)ccc1C	-1.6%	-4.9%[59 µM]	-11.3%	10.7%	32.2%	-12.0%
COc1ccc(S(=O)(=O)Nc2c(C(=O)O)[nH]c3ccccc23)c(OC)c1	-10.6%	39.8µM*	?	8.5%	-11.9%	?
COc1ccc(CNCCNC(=O)c2cccs2)cc1OC	5.8%	11.2µM*	/	?	6.1%	20µM*
Cc1ccc(C)c(NCC(=O)NNC(=S)Nc2ccccc2)c1	-3.5%	22.4µM*	-18.8%	19.2%	-8.4%	-28.0%
COc1cccc(CNC(=O)C(Cc2ccccc2)NS(=O)(=O)c2ccc3c(c2)oc(=O)n3C)c1 (configuration not stated)	/	-4.6%[59 µM]	?	37.7%	22.2%	2.4%
O=[N+]([O-])c1ccc(NC(=S)N/C(=N/CS(=O)(=O)c2ccccc2)c2ccccc2)cc1	18.9µM*	11.2µM*	?	25.3%	-2.7%	-24.6%
Cc1cnc(C(=O)OCC(=O)c2cccc3ccccc23)cn1	-5.8%	44.7µM*	-4.0%	20.3%	5.7%	-15.9%
O=C(Nc1cccc(CNCCc2c[nH]c3ccccc23)c1)c1ccccc1Cl	-8.4%	28.2µM*	50.1µM*	0.6%	-19.8%	44.7µM*
Cc1ccc(-c2nnc(Nc3ccc(Br)cc3)c3ccccc23)cc1S(=O)(=O)N1CCCCC1	/	-3.0%[59 µM]	4.4%	32.7%	-13.9%	-5.2%
